Reference: PubChem BioAssay (Tox21)
Results filed as inconclusive are left out. Where a call stands in place of a potency, no number is given. Some compounds were tested as several samples or in several runs, with calls that do not always agree. Active and inactive are the calls of the source. Unless noted, calls follow the shape of the dose curve; as a rule, active = well fitted curve in the direction sought with a large enough effect in the repeat runs; inconclusive = weak or mixed curves; inactive = no such curve, though single readings can be large; an effect the other way counts as inactive or inconclusive.

Columns and labels:
[1] = qHTS assay for small molecule agonists of the p53 signaling pathway (AID 651631; calls by dose curve; also: nearly all actives have a fitted effect of over 15% in size)
In short: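 Quantitative high-throughput format: 4,000 p53RE-bla HCT-116 cells/well, 5 h pre-incubation, 16 h compound exposure at 37 °C, 2 h room-temperature substrate step, fluorescence intensity measured.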

[2] = qHTS assay for small molecules that induce genotoxicity in human embryonic kidney cells expressing luciferase-tagged ATAD5 (AID 651632); also: nearly all actives have a fitted effect of over 15% in size
In short: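 Increased luciferase signal from ATAD5-tagged reporter cells indicates DNA-damage-driven ATAD5 induction. HEK293T cells are treated for 16 hr at 37C before detection with Amplite.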

[3] = qHTS assay for small molecule agonists of the p53 signaling pathway - cell viability (AID 651633; calls by dose curve; also: nearly all actives have a fitted effect of over 30% in size; also: potency is read from the fitted curve at half-maximal effect)
In short: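 p53RE-bla cells, seeded at 4,000 per well and rested 5 h at 37 C/5% CO2, received compounds in DMSO for 16 h at 37 C. CellTiter-Glo was then added, and luminescence was read after 30 min at room temperature to gauge cytotoxicity.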

[4] = qHTS assay for small molecules that induce genotoxicity in human embryonic kidney cells expressing luciferase-tagged ATAD5 - cell viability (AID 651634; calls by dose curve; also: nearly all actives have a fitted effect of over 25% in size; also: potency is read from the fitted curve at half-maximal effect)
In short: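 Cytotoxicity counterscreen in HEK293T cells bearing an ATAD5-luciferase reporter: live-cell protease activity measured by CellTiter-Fluor fluorescence after 15.5 hr compound exposure.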

[5] = qHTS assay for small molecule disruptors of the mitochondrial membrane potential - cell viability (AID 720634; calls by dose curve;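 also: human HepG2 liver cancer cells; series mostly up to about 83 µM; nearly all actives have a fitted effect of over 20% in size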)
In short: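 After overnight attachment at 37 C, HepG2 cells received compound or DMSO vehicle for 1 hr. Viability is then taken from ATP-driven luminescence following a 30 min room-temperature CellTiter-Glo step.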

[6] = qHTS assay to test for compound auto fluorescence at 535 nm (green) in HepG2 cells (AID 720675)
[7] = qHTS assay to test for compound auto fluorescence at 590 nm (red) in HEK293 cells (AID 720679)
In short: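 HEK293 cells (2,000/well, medium with 10% dialyzed FBS) attached for 4-5 hr at 37C, received 23 nL compound and were incubated overnight at 37C, 5% CO2. Red fluorescence was then read at 540/590nm Ex/Em, referenced to Rose Bengal sodium.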

[8] = qHTS assay for small molecule disruptors of the mitochondrial membrane potential (AID 720635); also: potency is read from the fitted curve at half-maximal effect
In short: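 HepG2 cells (2,000/well) attached overnight at 37C, then took compound for 1 hr at 37C, 5% CO2. Mito-MPS dye was added for 30 min; fluorescence was read at 490/535 nm (monomers) and 540/590 nm (aggregates).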

[9] = qHTS assay to test for compound auto fluorescence at 590 nm (red) in HepG2 cells (AID 720674)
In short: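 Compound auto-fluorescence is scored relative to Rose Bengal sodium, measured at 540/590 nm in live HepG2 cultures after 1 hr compound contact (37 C, 5% CO2).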

[10] = qHTS assay to test for compound auto fluorescence at 460 nm (blue) in HEK293 cells (AID 720678)
In short: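 HEK293 cells (2,000 per well, medium with 10% dialyzed FBS) attached for 4-5 hr at 37C, then received compound and stood overnight at 37C, 5% CO2. Blue fluorescence was read at Ex/Em 405/460 nm and expressed relative to triamterene.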

| Compound | Potency [1] | Potency [2] | Potency [3] | Potency [4] | Potency [5] | outcome [6] | outcome [7] | Potency [8] | outcome [9] | Potency [10] | fluorescence, relative to Rose Bengal [9] | fluorescence, % of fluorescein control [6] | fluorescence, % of triamterene [10] | fluorescence, % of fluorescent control [7] |
| --- | --- | --- | --- | --- | --- | --- | --- | --- | --- | --- | --- | --- | --- | --- |
| COc1ccccc1Oc1c(NS(=O)(=O)c2ccc(C(C)(C)C)cc2)nc(-c2ncccn2)nc1OCCO | inactive | inactive | inactive | inactive | inactive | inactive | inactive |  |  |  |  |  |  |  |
| O=C(O)C[C@H](NC(=O)OCc1ccccc1)C(=O)O | inactive | inactive | inactive |  | inactive | inactive |  | inactive | inactive | inactive |  |  |  |  |
| CC(C)=CCC/C(C)=C/CC/C(C)=C/CCC(=O)OC/C=C(\C)CCC=C(C)C | inactive | inactive | inactive |  | inactive | inactive | inactive |  | inactive | inactive |  |  |  |  |
| CC(=O)OCCN(CCOC(C)=O)c1ccc(N=Nc2ccc([N+](=O)[O-])cc2C#N)cc1 | inactive | inactive | inactive | 61.1 µM (active) |  | inactive | inactive | 6.86 µM (active) | inactive |  |  |  |  |  |
| C=Cc1ccc(S(=O)(=O)O)cc1 | inactive | inactive |  | inactive | inactive | inactive | inactive | inactive | inactive |  |  |  |  |  |
| CC(C)COCC(CN(Cc1ccccc1)c1ccccc1)N1CCCC1 (stereo unspecified) |  | inactive |  |  |  |  |  |  |  |  |  |  |  |  |
| C=C(C)[C@@H]1CCC2=CCC[C@@H](C)[C@]2(C)C1 |  | inactive |  |  |  |  |  |  |  |  |  |  |  |  |
| Cc1cc(C)c(N)cc1C |  | inactive | inactive | inactive | inactive | inactive | inactive | inactive | inactive | inactive |  |  |  |  |
| COc1ccccc1N1CCN(CC(O)COc2cccc3ccccc23)CC1 (stereo unspecified) |  | inactive | inactive | inactive | inactive | inactive |  |  | inactive | inactive |  |  |  |  |
| OCCOCC#CCOCCO |  | inactive | inactive | inactive | inactive | inactive | inactive |  | inactive | inactive |  |  |  |  |
| CC1CC(OC(=O)C(O)c2ccccc2)CC(C)(C)N1C (stereo unspecified) |  | inactive | inactive | inactive | inactive | inactive |  |  |  | inactive |  |  |  |  |
| N#CCCN(CCO)CCO |  | inactive | inactive | inactive | inactive | inactive | inactive | inactive | inactive | inactive |  |  |  |  |
| CC1=C(Br)C(=O)C(Br)=C/C1=C(/c1ccccc1S(=O)(=O)O)c1cc(Br)c(O)c(Br)c1C |  | inactive | inactive | 37 µM (active) | inactive | inactive |  |  | inactive |  |  |  |  |  |
| CCC(C)COC(C)=O (stereo unspecified) |  | inactive | inactive | inactive | inactive | inactive | inactive | inactive | inactive |  |  |  |  |  |
| CN(C)CCC=C1c2ccccc2C=Cc2ccccc21 |  | inactive | inactive | inactive | inactive | inactive | inactive |  | inactive | inactive |  |  |  |  |
| CC1=Nc2ccc3ccccc3c2C1(C)C |  | inactive | inactive | inactive | inactive | inactive | inactive | 19.3 µM (active) | inactive |  |  |  |  |  |
| CC(=O)c1ccc([N+](=O)[O-])cc1 |  | inactive | inactive | inactive | inactive | inactive |  |  | inactive | inactive |  |  |  |  |
| Cc1ccccc1S |  | inactive | inactive | inactive | inactive | inactive | inactive | inactive | inactive | inactive |  |  |  |  |
| CN1C(C(=O)Nc2ccccn2)=C(O)c2sccc2S1(=O)=O |  | inactive | inactive | inactive | inactive |  |  | 7.17 µM (active) |  |  | -0.263% [at 18.6 µM] (inactive) | 0.0319% [at 18.6 µM] (inactive) | 0.367% [at 18.6 µM] (inactive) | 0.192% [at 18.6 µM] (inactive) |
| CN1CCCC(n2nc(Cc3ccc(Cl)cc3)c3ccccc3c2=O)CC1 (stereo unspecified) |  | inactive | inactive | inactive | inactive | inactive | inactive |  | inactive | inactive |  |  |  |  |
| C[C@H]1c2cccc(O)c2C(O)=C2C(=O)[C@]3(O)C(O)=C(C(N)=O)C(=O)[C@@H](N(C)C)[C@@H]3[C@@H](O)[C@@H]21 |  | inactive | inactive | inactive | inactive | inactive |  |  | inactive | inactive |  |  |  |  |
| C=C/C(C)=C/C/C=C(\C)CCC=C(C)C |  | inactive | inactive | inactive | inactive | inactive | inactive |  | inactive | inactive |  |  |  |  |
| O=C=Nc1ccc(Cl)c(Cl)c1 | inactive |  |  |  |  | inactive | inactive | 7.57 µM (active) | inactive |  |  |  |  |  |
| CC(C)(c1ccccc1)c1ccccc1 |  | inactive | inactive | inactive | inactive | inactive | inactive |  |  | inactive |  |  |  |  |
| Cc1ccc(Cl)c(Nc2ccccc2C(=O)O)c1Cl |  | inactive | inactive | inactive | inactive | inactive |  |  | inactive | inactive |  |  |  |  |
| C[C@@]12CCC[C@H]1[C@@H]1CC[C@H]3C[C@@H](O)CC[C@]3(C)[C@H]1CC2 |  | inactive | inactive | inactive | inactive | inactive | inactive | inactive |  | inactive |  |  |  |  |
| CCc1ccccc1 |  | inactive | inactive | inactive | inactive | inactive | inactive | inactive |  |  |  |  |  |  |
| CCCCCC[C@@H](O)C/C=C\CCCCCCCC(=O)O |  | inactive | 21.1 µM (active) and inactive | inactive | inactive | inactive | inactive | inactive | inactive | inactive |  |  |  |  |
